Results on 27 molecules are retold here after paper PMC4336329 (PLoS ONE, 2015).

Structures are written as SMILES. The whole screen tested about 310,000 compounds, of which about 14,000 (4.5%) showed an effect of 50% or more. The effect is printed as a negative number. The entries come from a sample that favours strong results as a whole.
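Further: peak tail current of the secondary pulse compared with the same well before compound.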

human ether-à-go-go-related gene (hERG) potassium channel, sequence (Q12809 whole entry, looked up): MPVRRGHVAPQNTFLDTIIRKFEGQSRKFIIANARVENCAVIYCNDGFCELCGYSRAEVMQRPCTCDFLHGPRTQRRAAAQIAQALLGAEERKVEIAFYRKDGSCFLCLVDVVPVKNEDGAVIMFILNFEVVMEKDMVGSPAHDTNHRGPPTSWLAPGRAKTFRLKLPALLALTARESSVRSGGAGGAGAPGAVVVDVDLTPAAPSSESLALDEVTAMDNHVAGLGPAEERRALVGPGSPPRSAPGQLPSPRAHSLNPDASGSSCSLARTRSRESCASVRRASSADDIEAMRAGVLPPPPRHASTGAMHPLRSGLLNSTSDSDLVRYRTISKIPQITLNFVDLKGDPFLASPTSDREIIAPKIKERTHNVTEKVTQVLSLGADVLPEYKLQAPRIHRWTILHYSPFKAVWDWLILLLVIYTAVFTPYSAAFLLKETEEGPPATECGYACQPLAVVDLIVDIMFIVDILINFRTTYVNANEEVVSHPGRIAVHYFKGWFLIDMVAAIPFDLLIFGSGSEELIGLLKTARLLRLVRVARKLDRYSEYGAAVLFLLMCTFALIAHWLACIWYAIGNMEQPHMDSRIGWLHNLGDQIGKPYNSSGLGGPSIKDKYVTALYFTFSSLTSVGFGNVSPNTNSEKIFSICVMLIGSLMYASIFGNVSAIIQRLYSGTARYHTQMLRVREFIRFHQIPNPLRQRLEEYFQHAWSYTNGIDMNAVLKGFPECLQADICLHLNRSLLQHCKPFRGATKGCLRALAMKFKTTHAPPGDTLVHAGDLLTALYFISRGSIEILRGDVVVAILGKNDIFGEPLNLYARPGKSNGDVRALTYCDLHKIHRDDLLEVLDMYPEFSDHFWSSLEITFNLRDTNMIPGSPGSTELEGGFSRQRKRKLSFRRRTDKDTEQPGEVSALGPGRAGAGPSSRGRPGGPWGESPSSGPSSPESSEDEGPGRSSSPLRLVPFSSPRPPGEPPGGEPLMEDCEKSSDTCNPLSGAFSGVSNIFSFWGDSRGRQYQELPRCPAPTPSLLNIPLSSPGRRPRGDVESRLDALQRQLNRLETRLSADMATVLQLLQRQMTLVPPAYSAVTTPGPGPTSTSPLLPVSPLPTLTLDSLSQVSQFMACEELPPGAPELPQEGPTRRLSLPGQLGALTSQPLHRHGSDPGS

The assay concerns the target human ether-à-go-go-related gene (hERG) potassium channel (human, UniProt Q12809). Briefly: primary screen, population patch clamp on CHO cells stably expressing hERG; higher = less effect of the substance.
For the molecule `CCOc1ccc(C(=O)NCCN2CCCC2)cc1.Cl`, the “hERG current change (%, negative = inhibition) at 10uM” value is -40.6%.
In the case of `Cc1ccc(CSC2=Nc3ccccc3C3=NC(CCC(=O)NCc4ccco4)C(=O)N23)cc1` (stereo not drawn), the “hERG current change (%, negative = inhibition) at 10uM” value was -68.8%.
With `CCCC(=O)N1CCN(c2ccc(NC(=O)c3cccs3)cc2)CC1` the figure was -18.2%; with `CN1CCN(c2c(N)c(=O)oc3ccccc23)CC1`, -45.2%.
As for `COc1ccc(CCC(=O)NCCOc2ccc(C)cc2)cc1`, the “hERG current change (%, negative = inhibition) at 10uM” value came to 2.1%.
In the case of `COc1ccc(C(=O)NCc2cccnc2)cc1`, the “hERG current change (%, negative = inhibition) at 10uM” value is -1.7%.
Regarding `COc1cccc(SCc2noc(C(=O)NCC3CC3)c2C(=O)NCC2CC2)c1`, the “hERG current change (%, negative = inhibition) at 10uM” value was -43.5%.
Consider `COc1ccc(NC(=O)c2cccc(NC(=O)c3ccccc3)c2)cc1`, for which the “hERG current change (%, negative = inhibition) at 10uM” value was 2%.
Turning to `CCn1c(SCC(=O)Nc2cc(C)on2)nc2c(c1=O)SC(C)C2` (stereo not drawn), the “hERG current change (%, negative = inhibition) at 10uM” value is listed as -4.2%.
For `O=C(NNCC(O)COc1ccccc1)c1ccccc1` (stereo not drawn), the “hERG current change (%, negative = inhibition) at 10uM” value stood at 1.06%.
Take `CC(CCc1ccccc1)NC(=O)c1ccccc1Cl` (stereo not drawn): the “hERG current change (%, negative = inhibition) at 10uM” value was -4.82%.
In the case of `CN1CCN(c2ccccc2NC(=O)c2cc(Br)ccc2Cl)CC1`, the “hERG current change (%, negative = inhibition) at 10uM” value was -76.4%.
For the molecule `O=S(=O)(NCc1cccnc1)c1ccc2c(c1)OCCO2`, the “hERG current change (%, negative = inhibition) at 10uM” value stood at 0.45%.
With `Cc1cc(Cl)ccc1OCCCC(=O)N1CCN(C(=O)c2ccco2)CC1`, the “hERG current change (%, negative = inhibition) at 10uM” value is -74.5%.
As to `COc1cc(OC)cc(C(=O)Nc2cccc(NC(C)=O)c2)c1`, the “hERG current change (%, negative = inhibition) at 10uM” value was -1.56%.
In the case of `Cc1ccc2nc(SCC(=O)NC3CCCCC3)nc(=O)n2c1`, the “hERG current change (%, negative = inhibition) at 10uM” value is recorded as -14.5%.
`CC(C)C[C@H]1CN=C(Nc2ccccc2)N1CC1CCCCCC1`: the “hERG current change (%, negative = inhibition) at 10uM” value is on record as -60.6%.
Consider `CC1(C)CC(NC(=S)NC(=O)c2cc(Br)ccc2Cl)CC(C)(C)N1`, for which the “hERG current change (%, negative = inhibition) at 10uM” value is -53.3%.
With `CCCCCn1c(=O)c(C(=O)c2ccccc2)nc2ccccc21` the figure was -77.6%; with `O=C(c1oc(=O)c2ccccc2c1-c1ccccc1)N1CCC(O)CC1`, -11.6%; with `Cc1cc(C)n(CC(O)COCc2ccco2)n1` (stereo not drawn), -3.37%.
As to `Cc1ccc(C(=O)N2CCCC(CCC(=O)N3CCN(c4ccccn4)CC3)C2)cc1` (stereo not drawn), the “hERG current change (%, negative = inhibition) at 10uM” value was -9.9%.
For `O=C(C[N+]1(CC#Cc2ccccc2)CCOCC1)c1ccccc1.[Br-]`, the “hERG current change (%, negative = inhibition) at 10uM” value is recorded as 35.8%.
For the molecule `COc1ccc(OC)c(NC(=O)C2CC(=O)N(c3ccc(Br)cc3)C2)c1` (stereo not drawn), the “hERG current change (%, negative = inhibition) at 10uM” value is -33.6%.
For `Brc1ccc2c(c1)C(C1=NCCN1)c1ccccc1CS2.O=C(O)/C=C\C(=O)O` (stereo not drawn), the “hERG current change (%, negative = inhibition) at 10uM” value came to -20.3%.
For the molecule `CCC(C(=O)OCCN(CC)CC)c1ccccc1.O=C(O)CC(O)(CC(=O)O)C(=O)O` (stereo not drawn), the “hERG current change (%, negative = inhibition) at 10uM” value came out at 4.45%.
On to `O=[N+]([O-])c1ccc(/C=C/c2ccc3ccccc3n2)cc1`, for which the “hERG current change (%, negative = inhibition) at 10uM” value is reported as 5.95%.
